# Laboratory results from PubChem BioAssay AID1851 (National Center for Advancing Translational Sciences (NCATS), 2009).
# “And” between values parts separate entries of the source, which are not always exact repeats. Identical values can stand only once. Among all 16,000 compounds or so, about 5,700 (36%) were called active. Not shown: some 24% with an inconclusive outcome. Some of the results follow. Values without a mark were called inactive. The call rests on the fitted dose curve; in most records, active means well fitted curve in the direction sought with a large enough effect; inconclusive means small, poorly fitted or top-dose-only effect, or effect the other way; inactive means no such curve, though single readings can be large or run the other way.
# Target: Cytochrome P450 1A2 (Homo sapiens) (UniProt P05177)
# Assay: Cytochrome panel assay with activity outcomes
# Conditions: recombinant CYP, pro-luciferin dealkylation, luminescence, p450-cyp1a2; series mostly up to 57.1 µM; activity, negative = inhibition: at the top concentration
# On the % scale 0 is the no-effect control and ±100 the full control effect.
# Chain of Cytochrome P450 1A2 (Homo sapiens) (P05177 whole entry, looked up): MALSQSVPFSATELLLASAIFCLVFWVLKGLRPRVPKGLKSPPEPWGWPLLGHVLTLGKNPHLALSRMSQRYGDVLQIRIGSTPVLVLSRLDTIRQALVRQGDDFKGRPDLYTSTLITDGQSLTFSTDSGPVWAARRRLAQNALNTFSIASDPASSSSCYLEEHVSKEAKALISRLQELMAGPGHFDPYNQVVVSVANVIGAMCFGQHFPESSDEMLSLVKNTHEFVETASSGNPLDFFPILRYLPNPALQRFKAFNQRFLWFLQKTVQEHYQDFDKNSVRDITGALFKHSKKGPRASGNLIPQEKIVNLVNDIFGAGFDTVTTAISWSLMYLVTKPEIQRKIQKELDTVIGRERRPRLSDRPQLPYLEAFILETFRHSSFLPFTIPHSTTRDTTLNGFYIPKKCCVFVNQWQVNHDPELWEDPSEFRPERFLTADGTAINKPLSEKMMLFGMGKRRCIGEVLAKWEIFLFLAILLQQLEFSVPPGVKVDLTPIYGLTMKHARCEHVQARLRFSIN
SMILES,AC50,"activity, negative = inhibition"
COCCn1c(=O)c(-c2ccc(F)cc2)nc2cncnc21,0.501 µM (active),–
CC(C)(C)[Si](C)(C)c1c2c(nc3ccc(OCc4ccccc4)cc13)-c1cccc(=O)n1C2,5.01 µM (active),–
CS(=O)(=O)N1CCN(c2ccc([N+](=O)[O-])c(NCc3ccccc3)c2)CC1,12.6 µM (active),–
Cc1c(NC(=S)/C=C2\N(C)c3ccccc3C2(C)C)c(=O)n(-c2ccccc2)n1C,–,-5.66%
Cl/C(=C\n1cncn1)c1ccc(Cl)cc1Cl,0.0631 µM (active),–
Cc1ccc(C)c(/C(=N\N=C(N)N)C2CC2)c1,–,1.09% [at 2.29 µM]
CCOC(=O)C(=Cc1ccc(F)cc1)C(=O)OCC,25.1 µM (active),–
Cc1ccccc1C(=O)NNC(=O)c1ccoc1C,–,-5.51%
COc1cccc(Nc2ncc3ncc(=O)n(CCC#N)c3n2)c1,1 µM (active),–
CC(C)CN1CCC2(CC1)CCN(C(=O)c1cnccn1)CC2,–,-7.79%
Cc1nc2ccccn2c1C(=O)N/N=C/c1ccccc1[N+](=O)[O-],15.8 µM (active),–
CN1CCN(c2ncc3nc(-c4ccc(F)cc4)c(=O)n(C4CC4)c3n2)CC1,12.6 µM (active),–
CN(C)c1ncc2nc(CCc3ccccc3)c(=O)n(Cc3ccc(F)cc3)c2n1,10 µM (active),–
CC(=O)c1cnc2c(C(=O)O)cnn2c1C,–,2.54%
Cc1ccccc1C(=O)NN(C)c1nc2ccccc2nc1C(F)(F)F,–,-36.7%
COc1cccc2cc3c(=O)oc4ccccc4c3nc12,0.0891 µM (active),–
CN1CCN(c2ncc3nc(-c4cccs4)c(=O)n(Cc4cccs4)c3n2)CC1,15.8 µM (active),–
Cc1ccc(Cn2ccc(NC(=O)c3cc4nc(-c5ccco5)cc(C(F)(F)F)n4n3)n2)cc1,–,-7.6%
CCOC(=O)c1nc2sc(C)c(C)c2c(=O)[nH]1,14.1 µM (active),–
O=C(CSc1nc2ccccc2s1)c1sc2sc3ccccc3[n+]2c1O,5.01 µM (active),–

SMILES,AC50,"activity, negative = inhibition"
O=c1cc(-c2ccccc2)[nH]n1-c1ccc([N+](=O)[O-])cc1,22.4 µM (active),–
CCCNC(=O)NS(=O)(=O)c1ccc(Cl)cc1,–,-1.12% [at 25.6 µM]
CN(C)S(=O)(=O)Oc1ccsc1C(=O)Nc1ccc(Cl)cc1,0.891 µM (active),–
COc1ccc(C[N+](C)(C)N)cc1OC,–,-11.5% [at 11.4 µM]
O=C1C=C(NCCN2CCOCC2)CC(c2ccccc2)C1 (stereo not given),–,-25.1%
COc1ccc2c(c1[N+](=O)[O-])CCC/C2=N/OC(=O)c1cccc2ccccc12,0.794 µM (active),–
FC(F)(F)c1ccccc1-c1nc(NCc2cccnc2)c2ccccc2n1,2 µM (active),–
Cc1cc(C=O)c(C)n1-c1ccc(NC2CCCC2)c([N+](=O)[O-])c1,0.447 µM (active),–
Cn1c(=O)cnc2cnc(Oc3ccccc3)nc21,10 µM (active),–
CC(=O)c1c(O)cc(=O)n(-c2ccccc2)c1-c1cccc2ccccc12,–,8.95%
c1ccc2c[n+](Cc3ccnc4ccccc34)ccc2c1,–,-21.8% [at 2.29 µM]
COc1cc(NS(=O)(=O)c2ccc(N)cc2)nc(OC)n1,–,1.22% [at 25.6 µM]
COc1cc(C2C(C#N)=C(N)N(Nc3ccccc3)C3=C2C(=O)CC(C)(C)C3)ccc1OCc1cccc(F)c1 (stereo not given),–,-13.1%
CCn1c(SCC(=O)Nc2nc3ccc(C)cc3s2)nc2c(c1=O)SC(C)C2 (stereo not given),1.58 µM (active),–
C[C@@]1(C(NC(=O)Cc2ccc(C(F)(F)F)cc2)c2ccc(-c3ccccc3)cc2)C[C@H]1C1CCCCC1 (stereo not given in full),–,11%
CS(=O)(=O)Nc1cccc(-c2cc(NCc3cccs3)ncn2)c1,6.31 µM (active),–
COC(=O)c1ccccc1NC(=O)c1c(Br)cnn1C,0.891 µM (active),–
Cc1ccc(S(=O)(=O)N2CCN(C(=O)C3COc4ccccc4O3)CC2)cc1C (stereo not given),–,-49%
CN1/C(=C\C=[N+](C)c2ccccc2)C(C)(C)c2ccccc21,–,-11.3%
O=C(Nc1ccc(-n2nncc2-c2ccco2)cc1)c1cc2ccccc2oc1=O,inactive,–

SMILES,AC50,"activity, negative = inhibition"
COn1c(SC(C)C)nc2ccccc2c1=O,0.708 µM (active),–
COc1ccc(CNc2nc(-c3cccc(NS(C)(=O)=O)c3)nc3ccccc23)c(OC)c1,15.8 µM (active),–
CC(C)[C@@H](OCc1ccccc1)[C@H](C)/C=N\O[C@@H](C)c1cn([C@H](CO)Cc2ccccc2)nn1,–,-2.54% [at 11.4 µM] and -7.97% [at 11.4 µM]
COc1ccc2[nH]c(=O)c(NC(N)=S)nc2c1,3.55 µM (active),–
COc1cc2c(cc1C(F)(F)F)N(C(=O)Nc1cc(F)cc(-c3cccnc3)c1)CC2,0.316 µM (active),–
COc1ccc(-c2coc3cc(OC)cc(O)c3c2=O)cc1,3.16 µM (active),–
CN1CCN(CC(=O)N2c3ccccc3Sc3cc4ccccc4cc32)CC1,–,-21.6% [at 2.29 µM]
Nc1nc(-c2cc(-c3cccc4ccccc34)nc(N)n2)cc(-c2cccc3ccccc23)n1,–,-4.4% [at 2.29 µM]
O=C(O)C1CCCCC1C(=O)Nc1cc(Cl)ccc1Cl (stereo not given),–,-17.2%
C=CCNC(=S)N/N=C/c1ccc(OCc2ccccc2)cc1,14.1 µM (active),–
Cc1ccc2[nH]c3nc(CCCn4ccnc4-c4ccccc4)nnc3c2c1,–,-11.9% [at 11.4 µM]
Cc1ccc(C(=O)NC(=S)Nc2ccc3c(c2)OCCO3)c(C)c1,7.08 µM (active),–
COc1ccc(C(=O)N/C(=C/c2cccs2)C(=O)NCCCn2ccnc2)cc1OC,–,-12.2%
CC(C)CC1NC(=S)N(C2CCCCC2)C1=O (stereo not given),–,-15.6%
CC(C)CN1CCCC2(CCN(C(=O)c3cnccn3)CC2)C1,–,-9.34%
O=c1[nH]cc(CS(=O)(=O)Cc2c[nH]c(=O)[nH]c2=O)c(=O)[nH]1,–,-24.4% [at 11.4 µM]
CCOC(=O)CCc1c(C)nc2ncnn2c1C,–,-15.3%
O=c1c2ccccc2c(-c2ccc(Br)cc2)nn1Cc1ccccc1,2.82 µM (active),–
NC(=O)C(=O)O,–,0.732%
Cc1ccc(-c2[nH]n3c(=O)c4c(nc3c2C)CCCC4)cc1,2.51 µM (active),–
